Mot1-301 SUMO = yeast Mot1-301 growth rescue at high temperature, primary screen, SUMOylation pathway inhibitor project, S. cerevisiae, ATP luminescence, 38.5C; S. cerevisiae Mot1-301 growth rescue; percent above DMSO median, 100 means doubled; growth rescue, % at 18.8 µM; 1% of 320,000 active; AID 2716, 2010;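 active = every valid replicate shows activation above 250% relative to neutral control wells; inactive = the rest, any valid replicate at or below 250%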;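 note: OY570 slx delta 5 strain wells were the positive control but not used for scaling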
Efflux pump mplx = inhibitors of Candida efflux pumps in yeast, primary screen, S. cerevisiae, Nile Red, multiplex; S. cerevisiae Candida pump triplex; inhibition, % at 10 µM; 0.44% of 330,000 active; AID 485275, 2010;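 active = plate passing quality check with inhibition over a set limit, or well fluorescence over plate mean plus 4 SD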;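 note: Nile Red retained in pooled yeast measured as flow cytometry median fluorescence; 0% = buffer negative control and 100% = Enniatin B positive control; higher means more Nile Red kept so more efflux inhibition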
AHR act = AHR activators, primary screen, cell-based, luminescence, luciferase reporter, human | activation, % at 5 µM | 2.5% of 320,000 active | AHR-responsive luciferase reporter cells | Aryl hydrocarbon receptor (Homo sapiens), P35869 | AID 2796, 2010; in the data active = activation above about 47%;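 note: 0% = vehicle wells and 100% = reference agonist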
VLA-4 inh = inhibition in human VLA-4 binding assay, primary screen, VLA-4 allosteric modulator project, MLPCN library, flow cytometry, VLA-4 expressing cells; Integrin alpha-4 (Homo sapiens), P13612; ligand binding flow cytometry; inhibition, % (about 7 µM as worked out from the volumes in the protocol); 0.2% of 330,000 active; in the data active = inhibition above about 50%
ALR H2O2 inh = inhibitors of human ALR sulfhydryl oxidase, primary screen, biochemical, H2O2 detection, HRP-luminol luminescence, single point; 3.8% of 290,000 active; purified ALR, DTT oxidation; inhibition, % (test concentration not listed);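 active = mean replicate inhibition above about 79%, with every replicate also reaching it, limit read from the data; inconclusive = only one of the two criteria met; inactive = mean below limit and not every replicate reaching it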
Target sequence (P55789 whole entry, looked up): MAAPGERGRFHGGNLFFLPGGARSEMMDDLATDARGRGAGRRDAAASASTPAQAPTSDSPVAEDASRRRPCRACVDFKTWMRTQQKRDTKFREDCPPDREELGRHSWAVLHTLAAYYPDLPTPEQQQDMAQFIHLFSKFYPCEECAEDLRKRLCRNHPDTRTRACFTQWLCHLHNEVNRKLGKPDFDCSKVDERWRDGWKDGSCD
Bfl-1 A1 inh = caspase 3/7 activation in MEF A1-2A-BIM cells, primary screen, A1 inhibitor project, cell-based, luminescence, HTS. Caspase-Glo 3/7 luminescence, 3 h; percent of clofoctol response, vehicle zero. 0.066% of 330,000 active. caspase activation, % (concentration not given with the values);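 active = over half of replicate activation scores above 10%, or exactly half above 10 with the replicate mean above 10; inconclusive = replicate mean below 10 yet half the replicates above 10; inactive = over half of replicates below 10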
Mot1 SUMO dose = growth restoration of Mot1-301 yeast on galactose, dose response, SUMO pathway inhibitor project, whole organism, S. cerevisiae, ATP luminescence, cherry-picked samples | AID 493004, 2010 | 2,300 tested, under 10 active | growth activity, percent, % at 42 µM | shares compounds with Mot1-301 SUMO | S. cerevisiae Mot1-301 galactose growth, 24 h; -100 = growth of slx-deleted rescue strain;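 active = Signal drops as the depositor expects, and the fitted half-maximal dose is no more than ten times the top valid tested dose; inconclusive = Poor fit, or a flat curve whose signal drops by 30% to 70%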;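 note: more negative values mean stronger growth rescue toward the control strain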
Numbers without * were called inactive; ? = inconclusive; / = not tested or not shown; + = active, no number; [ ] = remark or other dose. Only some compounds are listed: those with a hit (about 7.2% of all), similar ones and a draw of the others.

SMILES	Mot1-301 SUMO	Efflux pump mplx	AHR act	VLA-4 inh	ALR H2O2 inh	Bfl-1 A1 inh	Mot1 SUMO dose
CN1CC2(C)OC(=O)C(Cl)=C2CC1c1ccccc1 (centres undefined)	430.6*	0.3	-2.5	19.5	-10.1	-0.5	-0.8
O=C(O)CN(c1ccccn1)S(=O)(=O)c1ccc(Cl)cc1	589.2*	-0.1	0.2	20.9	-2.5	0.1	0.4
FC(F)(F)c1cccc(N2CCN(c3nnnn3-c3ccccc3)CC2)c1	-1.3	0.0	3.4	1.3	37.2	-0.3	/
CC(=O)NC(Cc1ccc(F)cc1)C(=O)NC1CCN(C(=O)Nc2ccc(F)cc2)CC1 (centres undefined)	2.6	0.0	-0.2	9.9	-3.2	-0.6	/
Cn1cc(C(=O)N2CCCC(Nc3ccc(F)cc3)C2)c2ccccc21 (centres undefined)	662.5*	0.2	16.3	9.0	87.8*	0.2	0.7
Cc1ccc(-n2nnnc2C(Cl)(Cl)c2nnnn2-c2ccc(C)cc2)cc1	+	0.0	0.2	29.5	9.9	3.0	-0.4
CC(=O)CCc1c[nH]c2c(C(=O)O)cccc12	173.4	0.0	2.7	16.2	-9.1	0.0	/
Cc1ccc(C(=O)NCC(=O)Nc2ccc3c(c2)OCCO3)cc1	579.6*	0.1	6.7	6.7	-4.2	1.5	-0.1[21 µM]
CC1CCc2c(nc3ncnn3c2N2CCN(c3ccccc3F)CC2)C1 (centres undefined)	9.4	0.2	-4.4	4.8	-0.6	2.0	/
CCn1c(C)c(C)c2cc(C(=O)NCCN3CCCCCC3)ccc21	24.1	-0.2	8.9	-11.7	-5.1	-0.2	/
Cc1cc(O)c(/C=N/Nc2cccc(Cl)c2)c(=O)o1	416.0*	-0.3	22.7	19.8	/	-5.2	-0.3
CCc1ccc(NC(=O)N2CCC(c3ccccc3)C2)cc1 (centres undefined)	929.3*	-0.1	3.4	1.6	/	-1.5	-0.2
O=C(COc1ccc2c3c(c(=O)oc2c1)CCCC3)NCc1ccccn1	10.9	0.0	-6.5	22.1	0.7	0.1	/
COc1cc2cnc(CCO[C@H]3CCCCO3)cc2cc1OC	26.5	-0.5	3.3	5.6	-4.5	0.5	/
COc1ccc(OCc2cc(C(=O)N3CCSCC3)no2)c(Cl)c1	-8.5	0.1	1.7	5.9	-2.0	-0.8	/
CN1/C(=C\C=C(/C#N)C(=O)Nc2ccccc2F)C(C)(C)c2ccccc21	6.0	-0.1	9.7	0.0	-16.1	0.5	/
O=C(N/N=C/c1ccccc1F)c1ccc(COc2ccccc2Cl)o1	73.2	-0.4	22.2	-8.1	-0.5	2.6	/
CC1(c2nnc(Cc3ccccc3)o2)CC(c2ccc(OC(F)(F)F)cc2)=NO1 (centres undefined)	-4.5	-0.1	-0.4	1.2	-9.9	-0.2	/
CC(C)CCCN1CCN=C1Nc1ccccc1	595.8*	0.2	-1.2	-13.8	0.5	0.0	0.0
O=C(Nc1ccc(F)cc1)C1CCCN(S(=O)(=O)c2ccc3[nH]c(=O)ccc3c2)C1 (centres undefined)	315.5	0.1	-1.0	-3.3	-4.0	0.6	/
CCOC(=O)/C(=N\Nc1ccccc1Cl)N1CC(C)OC(C)C1 (centres undefined)	173.3	0.1	5.8	3.3	/	0.0	/
CCCCn1c(N)c(N(Cc2ccccc2OC)C(=O)c2c(CC)noc2C)c(=O)[nH]c1=O	395.3*	0.0	0.3	5.6	6.2	0.0	0.6
CCOC(=O)C1CCN(CC(O)COc2ccc(C(C)(C)C)cc2)CC1 (centres undefined)	376.4*	0.2	1.3	2.1	-24.0	0.0	0.0
COc1ccc2c(c1)c(CC(=O)OCC(N)=O)c(C)n2C(=O)c1ccc(Cl)cc1	674.3*	0.3	1.1	5.3	-0.9	0.9	0.5
COc1ccc(-c2nn(-c3ccccc3)cc2CO)cc1	-18.7	0.1	9.7	-2.5	4.8	-0.6	/
SMILES	Mot1-301 SUMO	Efflux pump mplx	AHR act	VLA-4 inh	ALR H2O2 inh	Bfl-1 A1 inh	Mot1 SUMO dose
CCc1ccc(CNC(=O)CCc2nnc(Cc3cccc(C(F)(F)F)c3)o2)nc1	5.1	0.0	0.1	-4.2	-4.7	0.1	/
COc1ccc(CNC(=O)C2CCCN(S(=O)(=O)c3ccc(F)cc3)C2)cc1 (centres undefined)	-9.6	0.4	1.8	2.6	-3.2	0.1	/
CCN1C(=S)N[C@@H](c2cccs2)C(C(=O)OC)=C1C	895.7*	0.1	0.7	22.7	2.0	0.9	-0.2
CC(=O)NCCNc1nc2c(-c3cccc(C)c3)nnn2c2ccccc12	0.7	1.1	44.4	-25.9	-4.1	0.0	/
CC1=CC(C)(C)N2C(=O)C3(NCCc4c3[nH]c3ccccc43)c3cc(C)cc1c32 (centres undefined)	506.2*	0.1	1.4	-0.4	0.5	1.5	-0.5
O=C(Nc1nccs1)c1ccc(S(=O)(=O)c2ccccc2)cc1	694.9*	0.2	15.8	34.3	-33.3	-0.2	0.2
CCCc1nc2c(nnn2Cc2ccccc2F)c(=O)[nH]1	386.0*	0.0	2.8	1.1	1.4	-0.4	-0.2
CCOc1ccccc1-c1ccc(C(=O)NCc2ccccc2)o1	-10.8	-0.2	20.0	27.2	-0.1	-0.3	/
C[C@@]12C(=O)Nc3cc(Cl)ccc3C(=O)N1[C@H]1c3ccccc3OC[C@@H]1[C@@H]2c1ccccc1	454.3*	0.2	18.6	1.6	-0.5	0.1	-0.5
COc1cc(S(=O)(=O)N2CCN(c3ccccc3)CC2)ccc1F	646.6*	0.2	1.2	8.5	/	-0.9	0.1
Cc1c(Cl)cccc1NC(=O)CSc1nccn1C	7.8	-0.2	3.6	12.4	-4.0	0.8	/
COc1ccc(Nc2nc(N)nc(CSc3nccc(C)n3)n2)cc1	-12.4	0.0	34.0	21.0	-8.1	0.3	/
COc1ccc(N2CCN(C3CCCN(Cc4cccc(OC)c4)C3)CC2)cc1 (centres undefined)	667.0*	-0.1	2.1	4.8	/	-0.1	0.3
Cc1onc(-c2ccccc2)c1C(=O)NC(=S)NNC(=O)c1ccccc1O	1.4	-7.3	5.2	11.8	30.3	-0.4	/
Cc1ccc(C2=NN(CC(=O)NCc3cccs3)C(=O)CC2)cc1	399.1*	-0.1	3.4	25.9	-6.0	0.2	0.0
Cc1cc(C)c(OCC(=O)Nc2ccccc2N2CCCCC2)c(C)c1	287.4	0.1	2.9	3.4	2.3	0.3	/

Screens from PubChem BioAssay.
